# Data reported in the supplement of paper PMC3334620.
# Over roughly 33,000 sequences, “E-score (-0.5 to 0.5)” has its median near -0.0014; the highest 2% begin near 0.25. Only a selection was taken, and the highest values are over-represented in it overall.
# Target: T1, Cad1 (UniProt P24813)
# T1 sequence: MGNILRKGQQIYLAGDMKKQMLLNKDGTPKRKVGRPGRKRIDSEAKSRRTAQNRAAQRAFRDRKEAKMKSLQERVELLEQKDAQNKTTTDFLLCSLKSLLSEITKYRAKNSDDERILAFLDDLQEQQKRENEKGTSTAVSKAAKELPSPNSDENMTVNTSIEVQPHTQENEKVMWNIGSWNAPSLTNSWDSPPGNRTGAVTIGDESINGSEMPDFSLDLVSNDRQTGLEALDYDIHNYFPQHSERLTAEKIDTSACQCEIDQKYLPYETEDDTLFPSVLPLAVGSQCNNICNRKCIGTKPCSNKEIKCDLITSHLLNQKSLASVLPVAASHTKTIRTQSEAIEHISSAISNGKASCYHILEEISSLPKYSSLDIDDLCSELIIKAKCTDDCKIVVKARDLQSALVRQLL
# Assay: PBM E-score (8-mer binding enrichment) (E-score (-0.5 to 0.5)); higher = stronger / more preferred TF binding
# Conditions: protein concentration: 100 nM; construct: GST-full length
# Method in brief: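 Each ungapped eight-base word and its reverse complement, pooled, received an E-score from the Universal PBM Analysis Suite. Underlying scans, normalised with masliner, recorded fluorescent anti-GST bound to GST-tagged yeast transcription factors. These were applied at about 100-200 nM to universal all-10-mer Agilent arrays double-stranded by primer extension.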
row,Sequence,PBM E-score
1,GTATAATA,0.283
2,CTAGCCCA,-0.145
3,CAACCGCA,0.066
4,ATTAGCAA,0.304
5,ACACGAAA,0.257
6,AGAACTAG,-0.146
7,AAGAATTC,0.0649
8,ATAAATAG,0.121
9,AATCGACA,0.304
10,GAAAGTAC,-0.0278
11,CCGCGAAG,0.12
12,GTTTATGA,0.142
13,CAGCGCGG,0.112
14,TTACTAAA,0.374
15,ACACTATC,0.115
16,GAATAACA,0.252
17,ACTGCGCG,0.0621
18,CTGACATA,0.205
19,CGAGGTGC,0.142
20,ATGTAAGG,0.0288
21,AGTTCATG,0.265
22,ATTATCAC,0.151
23,AATTATAA,0.276
24,ATAAGCAC,0.208

row,Sequence,PBM E-score
1,GCCACAGC,-0.115
2,CCCTCCCG,-0.226
3,CCGGACTA,-0.0508
4,CCAAAAAC,0.116
5,ACAAATCA,0.279
6,CGCGCTTC,0.0321
7,ATTTGTAG,0.0654
8,CCTAGTGA,-0.171
9,GTTTGAAA,0.113
10,CGCTAGAG,-0.115
11,CCTGCTAG,-0.182
12,CATCCTCG,0.0642
13,CGGTTGGC,0.0738
14,AGAGCCGG,-0.167
15,ATAGTTCA,0.0339
16,GTCATGAC,0.288
17,AATGCATT,0.229
18,CAGGTTTC,0.111
19,GAACGGAA,-0.0319
20,CAACGAAA,0.162
21,GGTGCATA,0.00671
22,CTCATTCA,0.0583
23,GCTTACAC,0.23
24,ATTGAATC,-0.0423

row,Sequence,PBM E-score
1,AAATAATT,0.295
2,ATACATAC,-0.195
3,CGTAGATA,0.113
4,ATGTAATC,0.168
5,GGCGACAC,0.0142
6,CAGACCCA,-0.175
7,CCAGCTGA,0.155
8,CGGACACA,0.00739
9,GATTAATC,0.355
10,ACTGTTTG,-0.0907
11,CAAACAAG,0.0295
12,AAACATAA,-0.131
13,ATTAACTA,-0.00319
14,CAGAGCAA,-0.0906
15,ATTGTCAA,0.084
16,GTATTTAA,0.0263
17,CGATCGGA,0.0447
18,GTTGGAAA,-0.0664
19,ATTGATTC,0.12
20,GCGCGCGA,0.265
21,CCAAGACC,-0.0342
22,AAGTCATG,0.0989
23,GCTTACCA,0.255
24,CAAGTGGA,-0.0832

row,Sequence,PBM E-score
1,CATTACAA,0.277
2,AAGCTCGC,0.224
3,ACGGAACA,0.0866
4,AAGTCTGG,0.105
5,AGCGCCAA,-0.0679
6,CTTAAAGA,-0.0851
7,TGCAGAAA,0.114
8,AAGCGCGA,0.101
9,AATAAATG,0.0809
10,AATAAAAA,0.264
11,ACTGATTC,-0.0134
12,ACTTACTA,0.184
13,ATACACTA,0.205
14,CACCGTGG,-0.018
15,CCTGGGGC,-0.343
16,ATTAGATA,0.211
17,GCATCATA,0.296
18,TCAGCACA,0.172
19,CTAGCTAA,-0.0595
20,GGGTATAC,0.0548
21,AACCAGTG,-0.0556
22,AGAGACGG,0.0418
